# PubChem BioAssay (EPA / NIEHS)
# Records with an inconclusive call do not appear. Activity calls are given as the source filed them. Rule for the calls, unless noted: active = hit-call score of the fitted dose curve at least 0.9, where 1 is the maximum; inconclusive = response in the unintended direction; inactive = score below 0.9.
# Experiments:
# [1] = CCTE_Padilla_ZF_144hpf_TERATOSCORE: (Legacy) CCTE's 144 Hour Post-fertilization zebrafish Assay Teratoscore, Padilla Lab (AID 2283679; active = hit-call score of the fitted dose curve at least 0.9, where 1 is the maximum; inactive = score below 0.9;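 for AC50: zebrafish embryos with chorions exposed by immersion from 6-8 hpf to 5 dpf with daily renewal; teratogenicity score from eye scoring of death hatching and malformations at 144 hpf; higher score means more developmental defects relative to DMSO baseline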)
# Summary of the method: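 Larvae scored by eye at 144 hpf for death, hatching and malformations after a day in clean Hanks'. Before that, daily-renewed exposure at 80 uM (0.4% DMSO, 26C) from roughly 6-8 hpf through 5 dpf, 4 embryos per chemical.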
# [2] = read-out: Glyceraldehyde-3-phosphate dehydrogenase (Homo sapiens) (UniProt P04406); assay: CLD_GAPDH_6hr: CellzDirect (CLD) Gene Expression Assay for Baseline Control (Glyceraldehyde 3-phosphate dehydrogenase) at 6 hours (AID 2283681);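 note: active means increased signal relative to DMSO vehicle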
# Summary of the method: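 GAPDH baseline-control readout from qNPA (S1 nuclease digestion, probe hybridization, chemiluminescence) in lysates of cultured human hepatocytes harvested 6 h post-dosing. Chemicals tested at multiple concentrations versus 0.2% DMSO vehicle; microscopy-based cytotoxicity flagged yes/no.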
# [3] = read-out: xenobiotic metabolism (CYP1A2), CYP1A2 (gene 1544); assay: CLD_CYP1A2_24hr: CellzDirect (CLD) Gene Expression Assay for xenobiotic metabolism (CYP1A2) at 24 hours (AID 2283683)
# Summary of the method: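 CYP1A2 mRNA induction measured by quantitative nuclease protection (chemiluminescent) in human primary hepatocytes 24 h after multi-concentration chemical dosing with daily fresh solutions. DMSO (0.2%) baseline; positive-direction fitting; morphology-based cytotoxicity noted.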
# [4] = read-out: ABC Transporter (ABCB1), ABCB1 (gene 5243); assay: CLD_ABCB1_24hr: CellzDirect (CLD) Gene Expression Assay for ABC Transporter (ABCB1) at 24 hours (AID 2283684);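 for AC50: potency for increase in ABCB1 mRNA relative to DMSO vehicle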
# Summary of the method: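 ABCB1 mRNA induction versus 0.2% DMSO vehicle was read by qNPA chemiluminescence at 24 h. Cultured human hepatocytes from two donor preparations received daily fresh dosing, and phase-contrast cytotoxicity calls were annotated alongside the data.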
# [5] = read-out: Broad substrate specificity ATP-binding cassette transporter ABCG2 (Homo sapiens) (UniProt Q9UNQ0); assay: CLD_ABCG2_24hr: CellzDirect (CLD) Gene Expression Assay for ABC Transporter (ABCG2) at 24 hours (AID 2283685);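 for AC50: AC50 is for induction meaning signal gain over DMSO vehicle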
# Summary of the method: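 ABCG2 mRNA induction, read as gain of chemiluminescent signal over 0.2% DMSO, was measured by quantitative nuclease protection at 24 h. Cultured human liver hepatocytes were given fresh dosing solutions of test chemicals at several concentrations each day.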
# [6] = read-out: Cytochrome P450 2B6 (Homo sapiens) (UniProt P20813); assay: CLD_CYP2B6_24hr: CellzDirect (CLD) Gene Expression Assay for xenobiotic metabolism (CYP2B6) at 24 hours (AID 2283686)
# Summary of the method: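 qNPA chemiluminescent measurement of mRNA at 24 hours in human primary hepatocyte cultures from two donor preparations, with daily fresh dosing and 0.2% DMSO vehicle as baseline. Morphology-based cytotoxicity flagged yes/no.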
# [7] = read-out: HMG-CoA synthase (HMGCS2), HMGCS2 (gene 3158); assay: CLD_HMGCS2_6hr: CellzDirect (CLD) Gene Expression Assay for HMG-CoA synthase (HMGCS2) at 6 hours (AID 2283682);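 note: actives raise HMGCS2 transcript above the 0.2% DMSO vehicle baseline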
# Summary of the method: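 HMGCS2 transcript induction read by quantitative nuclease protection with chemiluminescence, 6 h after dosing of primary human hepatocytes. Baseline was 0.2% DMSO vehicle; phase-contrast morphology gave a yes/no cytotoxicity annotation.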
# [8] = read-out: Cytochrome P450 3A4 (Homo sapiens) (UniProt P08684); assay: CLD_CYP3A4_24hr: CellzDirect (CLD) Gene Expression Assay for xenobiotic metabolism (CYP3A4) at 24 hours (AID 2283689)
# Summary of the method: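 CYP3A4 mRNA induction read by quantitative nuclease protection (chemiluminescence) 24 hr after dosing. Cultured human hepatocytes (two donor preparations) treated daily, vehicle 0.2% DMSO; phase-contrast morphology annotates cytotoxicity.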
# [9] = read-out: Cytochrome P450 3A4 (Homo sapiens) (UniProt P08684); assay: CLD_CYP3A4_6hr: CellzDirect (CLD) Gene Expression Assay for xenobiotic metabolism (CYP3A4) at 6 hours (AID 2283680)
# Summary of the method: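 CYP3A4 mRNA induction, 6 h after dosing of cultured primary human hepatocytes from two donors, read by quantitative nuclease protection (qNPA, chemiluminescence). Vehicle 0.2% DMSO as baseline; morphology-based cytotoxicity annotated yes/no.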
# [10] = read-out: Cytochrome P450 2C19 (Homo sapiens) (UniProt P33261); assay: CLD_CYP2C19_24hr: CellzDirect (CLD) Gene Expression Assay for xenobiotic metabolism (CYP2C19) at 24 hours (AID 2283687);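 note: activity means mRNA induction above DMSO vehicle baseline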
# Summary of the method: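 CYP2C19 mRNA was quantified by qNPA chemiluminescence after 24 h of daily dosing of cultured human primary hepatocytes from two donors; vehicle was 0.2% DMSO, and increases over DMSO baseline were fitted.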
# Chain of Glyceraldehyde-3-phosphate dehydrogenase (Homo sapiens) (P04406 whole entry, looked up): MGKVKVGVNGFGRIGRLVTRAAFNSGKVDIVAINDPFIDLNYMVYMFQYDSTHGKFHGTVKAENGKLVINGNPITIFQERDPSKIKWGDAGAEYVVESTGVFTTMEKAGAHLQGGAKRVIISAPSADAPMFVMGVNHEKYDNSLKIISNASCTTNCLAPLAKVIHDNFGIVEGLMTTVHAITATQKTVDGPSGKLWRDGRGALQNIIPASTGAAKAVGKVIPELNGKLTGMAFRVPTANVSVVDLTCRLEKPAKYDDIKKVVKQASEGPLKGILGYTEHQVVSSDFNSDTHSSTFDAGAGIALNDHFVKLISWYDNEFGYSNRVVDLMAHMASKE
# Chain of Broad substrate specificity ATP-binding cassette transporter ABCG2 (Homo sapiens) (Q9UNQ0 whole entry, looked up): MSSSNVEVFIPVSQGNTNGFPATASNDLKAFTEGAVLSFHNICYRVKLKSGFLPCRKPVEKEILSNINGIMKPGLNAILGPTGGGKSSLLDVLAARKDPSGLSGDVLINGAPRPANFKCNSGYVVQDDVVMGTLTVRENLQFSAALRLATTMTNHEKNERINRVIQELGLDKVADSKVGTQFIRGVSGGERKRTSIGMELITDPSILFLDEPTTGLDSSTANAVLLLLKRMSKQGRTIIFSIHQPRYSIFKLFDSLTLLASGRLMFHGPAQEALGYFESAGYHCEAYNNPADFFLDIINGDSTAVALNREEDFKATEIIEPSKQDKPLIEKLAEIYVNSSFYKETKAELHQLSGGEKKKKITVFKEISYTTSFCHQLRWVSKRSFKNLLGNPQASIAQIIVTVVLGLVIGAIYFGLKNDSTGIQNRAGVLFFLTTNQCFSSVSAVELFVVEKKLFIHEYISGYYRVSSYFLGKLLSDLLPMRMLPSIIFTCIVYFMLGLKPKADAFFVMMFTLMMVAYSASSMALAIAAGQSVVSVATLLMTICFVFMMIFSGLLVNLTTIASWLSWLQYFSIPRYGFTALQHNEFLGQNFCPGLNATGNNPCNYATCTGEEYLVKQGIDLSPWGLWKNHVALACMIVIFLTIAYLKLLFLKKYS
# Chain of Cytochrome P450 3A4 (Homo sapiens) (P08684 whole entry, looked up): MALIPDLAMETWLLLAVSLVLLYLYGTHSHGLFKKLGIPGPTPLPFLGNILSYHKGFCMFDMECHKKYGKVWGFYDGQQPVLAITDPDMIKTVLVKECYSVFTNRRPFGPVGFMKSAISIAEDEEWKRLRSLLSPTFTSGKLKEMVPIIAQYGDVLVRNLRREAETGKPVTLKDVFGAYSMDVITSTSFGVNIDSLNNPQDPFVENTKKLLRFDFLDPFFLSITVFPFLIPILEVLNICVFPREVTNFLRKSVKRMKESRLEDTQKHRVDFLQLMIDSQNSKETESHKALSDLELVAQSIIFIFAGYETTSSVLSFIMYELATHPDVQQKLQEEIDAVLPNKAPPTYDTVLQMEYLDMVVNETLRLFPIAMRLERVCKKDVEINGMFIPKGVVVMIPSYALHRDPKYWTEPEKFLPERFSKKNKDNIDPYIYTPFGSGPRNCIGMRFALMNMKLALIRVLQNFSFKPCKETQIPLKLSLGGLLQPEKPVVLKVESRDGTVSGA
# Chain of Cytochrome P450 2C19 (Homo sapiens) (P33261 whole entry, looked up): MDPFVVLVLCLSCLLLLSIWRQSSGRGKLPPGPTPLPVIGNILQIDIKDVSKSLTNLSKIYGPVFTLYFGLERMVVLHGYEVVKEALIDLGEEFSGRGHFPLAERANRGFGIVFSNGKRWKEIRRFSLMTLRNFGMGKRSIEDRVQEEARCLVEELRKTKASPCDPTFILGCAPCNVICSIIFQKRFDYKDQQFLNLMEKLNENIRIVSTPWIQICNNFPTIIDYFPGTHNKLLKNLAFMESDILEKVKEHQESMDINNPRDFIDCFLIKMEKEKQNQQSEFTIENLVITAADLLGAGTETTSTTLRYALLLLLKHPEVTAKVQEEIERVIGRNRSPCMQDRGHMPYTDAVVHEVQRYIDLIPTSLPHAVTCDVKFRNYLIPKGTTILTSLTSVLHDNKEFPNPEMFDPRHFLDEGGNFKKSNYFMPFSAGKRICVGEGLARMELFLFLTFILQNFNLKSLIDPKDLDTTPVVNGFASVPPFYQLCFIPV
structure (smiles),measurement,setting,value
CCOP(=S)(Oc1cnc(C(C)(C)C)nc1)OC(C)C (configuration not stated),AC50,[1],16.8 µM (active)
same,outcome,[2],inactive
same,AC50,[3],6.43 µM (active)
same,outcome,[4],inactive
same,outcome,[5],inactive
same,AC50,[6],2.05 µM (active)
CN(C)NC(=O)CCC(=O)O,outcome,[1],inactive
same,outcome,[2],inactive
same,outcome,[7],inactive
same,outcome,[3],inactive
same,outcome,[4],inactive
same,outcome,[5],inactive
same,outcome,[8],inactive
CON=C(C(=O)OC)c1ccccc1CON=C(C)c1cccc(C(F)(F)F)c1,AC50,[1],0.208 µM (active)
same,outcome,[3],inactive
same,outcome,[4],inactive
same,outcome,[5],inactive
same,AC50,[6],20 µM (active)
CCCOc1nn(C(=O)NS(=O)(=O)c2ccccc2C(=O)OC)c(=O)n1C,outcome,[1],inactive
same,outcome,[2],inactive
same,outcome,[7],inactive
same,outcome,[6],inactive
same,AC50,[8],9.43 µM (active)
CCc1cccc(C)c1N(C(=O)CCl)C(C)COC (configuration not stated),AC50,[9],0.477 µM (active)
same,outcome,[2],inactive
same,outcome,[7],inactive
same,AC50,[3],3.97 µM (active)
same,outcome,[4],inactive
same,AC50,[6],1.61 µM (active)
same,outcome,[10],inactive
CC(C)N(C(=O)SCC(Cl)=C(Cl)Cl)C(C)C,outcome,[9],inactive
same,outcome,[3],inactive
same,AC50,[4],35.3 µM (active)
same,outcome,[5],inactive
same,AC50,[6],20 µM (active)
Cc1cc(C2CC2)nc(Nc2ccccc2)n1,AC50,[3],4.15 µM (active)
same,AC50,[6],3.97 µM (active)
CCCCSP(=O)(SCCCC)SCCCC,outcome,[2],inactive
same,AC50,[3],2.48 µM (active)
same,outcome,[4],inactive
same,outcome,[5],inactive
same,AC50,[6],1.9 µM (active)
COP(=O)(OC)OC(Br)C(Cl)(Cl)Br (configuration not stated),outcome,[2],inactive
same,outcome,[7],inactive
same,outcome,[3],inactive
same,outcome,[4],inactive
CCCSP(=O)(OCC)Oc1ccc(Br)cc1Cl (configuration not stated),AC50,[3],4.13 µM (active)
same,outcome,[4],inactive
same,outcome,[5],inactive
Cc1ccn2nc(S(=O)(=O)Nc3c(F)cccc3F)nc2n1,outcome,[2],inactive
same,outcome,[3],inactive
same,outcome,[4],inactive
same,outcome,[5],inactive
same,outcome,[6],inactive
CCC(=NOC/C=C/Cl)C1=C(O)CC(C2CCOCC2)CC1=O (configuration not stated),outcome,[2],inactive
same,outcome,[7],inactive
same,outcome,[3],inactive
same,outcome,[4],inactive
same,outcome,[6],inactive
same,outcome,[8],inactive
CC(C1CC1)C(O)(Cn1cncn1)c1ccc(Cl)cc1 (configuration not stated),outcome,[2],inactive
same,AC50,[3],4.89 µM (active)
same,outcome,[4],inactive
S=C1NCCN1,outcome,[2],inactive
same,outcome,[4],inactive
same,outcome,[5],inactive
CCOC(=O)COc1cc(-c2nn(C)c(OC(F)F)c2Cl)c(F)cc1Cl,outcome,[2],inactive
same,outcome,[3],inactive
same,outcome,[4],inactive
CNC(=O)ON=C(SC)C(=O)N(C)C,outcome,[2],inactive
same,outcome,[7],inactive
same,outcome,[3],inactive
same,outcome,[4],inactive
CC[C@H](C)[C@H]1O[C@]2(C=C[C@@H]1C)C[C@@H]1C[C@@H](C/C=C(\C)[C@@H](O[C@H]3C[C@H](OC)[C@@H](O[C@H]4C[C@H](OC)[C@@H](NC)[C@H](C)O4)[C@H](C)O3)[C@@H](C)/C=C/C=C3\CO[C@@H]4[C@H](O)C(C)=C[C@@H](C(=O)O1)[C@]34O)O2,outcome,[7],inactive
same,outcome,[3],inactive
same,outcome,[4],inactive
same,outcome,[5],inactive
same,outcome,[6],inactive
COc1cc(OC)nc(Sc2cccc(Cl)c2C(=O)O)n1,outcome,[2],inactive
same,outcome,[7],inactive
same,outcome,[4],inactive
same,outcome,[5],inactive
same,AC50,[8],20 µM (active)
CCCSP(=O)(OCC)SCCC,outcome,[2],inactive
same,outcome,[7],inactive
same,AC50,[3],4.21 µM (active)
same,outcome,[4],inactive
same,outcome,[5],inactive
COc1ccc(C(=CC(=O)N2CCOCC2)c2ccc(Cl)cc2)cc1OC,outcome,[4],inactive
same,outcome,[5],inactive
same,AC50,[6],3.59 µM (active)
CCCCOC(=O)[C@@H](C)Oc1ccc(Oc2ccc(C#N)cc2F)cc1,outcome,[2],inactive
same,outcome,[7],inactive
same,outcome,[4],inactive
same,outcome,[8],inactive
C=C(C)[C@H]1Cc2c(ccc3c2O[C@@H]2COc4cc(OC)c(OC)cc4[C@@H]2C3=O)O1,outcome,[2],inactive
same,outcome,[7],inactive
same,outcome,[4],inactive
same,AC50,[5],6.65 µM (active)
same,outcome,[8],inactive
CSc1nnc(C(C)(C)C)c(=O)n1N,outcome,[2],inactive
same,outcome,[7],inactive
same,AC50,[3],20 µM (active)
same,outcome,[4],inactive
same,outcome,[5],inactive
CC(COc1ccc(Oc2ccccc2)cc1)Oc1ccccn1 (configuration not stated),outcome,[7],inactive
same,outcome,[3],inactive
same,outcome,[4],inactive
same,outcome,[5],inactive
same,AC50,[6],3.97 µM (active)
CSc1nc(NC(C)C)nc(NC(C)C)n1,outcome,[2],inactive
same,AC50,[3],2.63 µM (active)
same,outcome,[4],inactive
CC1=NNC(=O)N(/N=C/c2cccnc2)C1,outcome,[2],inactive
same,outcome,[7],inactive
same,AC50,[3],5.59 µM (active)
same,outcome,[4],inactive
same,outcome,[6],inactive
CCC(=O)Nc1ccc(Cl)c(Cl)c1,outcome,[7],inactive
same,AC50,[3],3.95 µM (active)
same,outcome,[8],inactive
CC1(C(=O)Nc2ccc(O)c(Cl)c2Cl)CCCCC1,outcome,[2],inactive
same,outcome,[7],inactive
same,outcome,[4],inactive
same,outcome,[6],inactive
COP(=O)(NC(C)=O)SC (configuration not stated),outcome,[2],inactive
same,outcome,[3],inactive
same,outcome,[4],inactive
CCOP(=O)(OCC)Oc1cc(C)nc(C(C)C)n1,outcome,[2],inactive
same,outcome,[7],inactive
same,AC50,[3],30.7 µM (active)
same,outcome,[5],inactive
CSC1=N[C@@](C)(c2ccccc2)C(=O)N1Nc1ccccc1,outcome,[2],inactive
same,outcome,[7],inactive
same,AC50,[3],3.97 µM (active)
same,outcome,[4],inactive
same,outcome,[5],inactive
same,outcome,[8],inactive
O=c1ccc(=O)[nH][nH]1,outcome,[2],inactive
same,outcome,[7],inactive
same,outcome,[3],inactive
same,outcome,[4],inactive
same,outcome,[5],inactive
CCNc1nc(Cl)nc(NC(C)(C)C#N)n1,outcome,[7],inactive
same,outcome,[3],inactive
same,outcome,[4],inactive
same,AC50,[6],3.69 µM (active)
CC(Oc1cccc(Cl)c1)C(=O)O (configuration not stated),outcome,[2],inactive
same,outcome,[7],inactive
same,outcome,[3],inactive
same,outcome,[4],inactive
CN1COCN(Cc2cnc(Cl)s2)C1=N[N+](=O)[O-],outcome,[7],inactive
same,outcome,[3],inactive
same,outcome,[8],inactive
CCCCN(CC)c1c([N+](=O)[O-])cc(C(F)(F)F)cc1[N+](=O)[O-],outcome,[2],inactive
same,AC50,[3],7.29 µM (active)
same,outcome,[4],inactive
